About 83,000 compounds went through this panel and 20% of them were active in at least one assay; those are over-represented in the sample as a whole.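 48-hour exposure, single concentration, 96-well plates; percent growth endpoint where 0 means no net growth. Active: below 10.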 Unmarked numbers belong to inactive results. Active and inactive are the calls of the source.

In the experiment the test system is LOX IMVI melanoma. Description: NCI-60 one-dose screen, 48 h (100 = growth as untreated, 0 = no growth, -100 = all killed). The conditions noted are these: 10 µM.
For `Cc1ccc(S(=O)(=O)c2nc(S(=O)(=O)c3ccc(C)cc3)c(Cl)s2)cc1`, the growth is -93% (active). As for `CCCCSc1nc(Nc2ccc(C(C)=O)cc2)c(C#N)c(-c2ccc(OC)cc2)n1`, the figure is 39.7%. Under `CCOC(=O)C1=C(N)N(c2ccccc2)C2=C(C(=O)CC(C)(C)C2)C1c1ccc([N+](=O)[O-])cc1` (stereo not drawn) stands 85.5%.

In the case of `Cc1cccc(Nc2nc3ccccc3nc2/C=C/c2ccc(F)cc2)c1`, the growth is 101%.

`Cc1cccc(NC(=O)CN2CCN(c3ncnc4c3cnn4-c3ccccc3)CC2)c1`: the growth was 88.1%. Under `Cn1cc(-c2cc3nc(-c4c[nH]c5ccc(Br)cc45)cc(N)n3n2)c2ccccc21` stands -85.1% (active). Turning to `C#CCOc1ccc(/C=N/Nc2nc(-c3cc4cc(OC)ccc4oc3=O)cs2)cc1OC`, the growth was 22.8%. Take `CC1(C)CC[C@]2(C(=O)O)CC[C@]3(C)C(=CCC4[C@@]5(C)C[C@@H](O)[C@@H]6OC(c7ccc(F)cc7)OC[C@@]6(C)C5CC[C@]43C)C2C1` (stereo partly drawn): the growth was 19.9%. As to `O=C(NN1C(=O)/C(=C/C=C/c2ccc([N+](=O)[O-])o2)SC1=S)c1cccc(O)c1`, the growth is -93.5% (active). For `Cc1ccc(C(=O)NN2C(=O)/C(=C/C=C/c3ccc([N+](=O)[O-])o3)SC2=S)cc1`, the growth is -90.9% (active). `N/C(=N\c1nc2ccccc2s1)NC(=O)Nc1c(Cl)cccc1Cl`: the growth is 24.7%. As to `O=C(CN1C(=O)/C(=C/c2ccccc2Cl)SC1=S)N1CCOCC1`, the growth was 48.2%.

For `CN(C)c1nc(NCCNS(=O)(=O)c2ccc(C3=Nc4c(N)nc(N)nc4NC(c4ccc(C(F)(F)F)cc4)C3)cc2)nc(Nc2ccc(F)cc2)n1` (stereo not drawn), the growth is -78.2% (active). As for `O=C(CSc1nc2ccccc2c(=O)[nH]1)NCCN1CCCCC1`, the figure is 98.3%. As for `Cn1cc(-c2nnc(N)nc2-c2c[nH]c3ccc(Br)cc23)c2cc(Br)cnc21`, the figure is 58.7%.

With `O=C(O)Cn1c(O)c(/C=C2/C=c3cc4c(cc3=NC2=O)OCCO4)sc1=S`, the growth is 93.6%.

`N/C(=N\c1nc2ccccc2s1)NC(=O)Nc1ccc(Cl)cc1Cl`: the growth was -96.8% (active). Consider `Cc1ccc(-c2nc(C#N)c(S(=O)(=O)N3CCN(S(=O)(=O)c4ccccc4)CC3)o2)cc1`, for which the growth is -92.2% (active). For `COc1cccc(-c2nc(Nc3ccc(S(N)(=O)=O)cc3)c3ccccc3n2)c1`, the growth was 24.8%. With `COc1ccc(/C=C/c2nc3ccccc3n3c(-c4ccc(Cl)cc4)nnc23)cc1`, the growth is 88.5%. Under `CNS(=O)(=O)c1ccc(Nc2ccc(C(F)(F)F)cc2)c(-c2cn(C)cn2)c1` stands 43.1%; under `CCS(=O)(=O)N1CCCC(C(=O)Nc2nc3ccc(NC(=O)c4ccc(F)c(OC)c4F)cc3s2)C1` (stereo not drawn), 67.6%; under `C#CCOc1cc(N(CC)CC)ccc1C(C(=O)NC(C)(C)C)N(C(=O)C1CCc2cc(F)ccc2O1)c1cc(C)cc(C)c1` (stereo not drawn), 32.5%.

As to `C#CCOc1ccc(/C=N/Nc2nc(-c3ccc(Cl)cc3)cs2)cc1OC`, the growth was 58.6%. As for `O=C(COc1ccc2c(c1)CCCC(=O)N2)NCc1ccccc1`, the growth was 78.1%. As for `CN(C)c1nc(NCCNS(=O)(=O)c2ccc(C3=Nc4c(N)nc(N)nc4NC(c4ccccc4)C3)cc2)nc(Nc2ccc(F)cc2)n1` (stereo not drawn), the figure is 3.29% (active); as for `CC1(C)CC[C@]2(C(=O)O)CC[C@]3(C)C(=CCC4[C@@]5(C)C[C@@H](O)[C@@H]6OC(c7ccccc7F)OC[C@@]6(C)C5CC[C@]43C)C2C1` (stereo partly drawn), -1.57% (active). For the compound `Cc1cccc(-c2nc(Nc3ccc(C)c(S(N)(=O)=O)c3)c3ccccc3n2)c1`, the growth was -34.7% (active).

With `COC(=O)C[C@](O)(CCCC(C)(C)O)C(=O)O[C@H]1C(OC)=C[C@@]23CCCN2CCc2cc4c(cc2[C@@H]13)OCO4`, the growth is -82.4% (active).

For `Cn1cc(-c2cc(N)n3nc(-c4cn(C)c5ccccc45)cc3n2)c2cc(Cl)ccc21`, the growth was -86.5% (active). Take `CC1(C)CC[C@]2(C(=O)O)CC[C@]3(C)C(=CCC4[C@@]5(C)C[C@@H](O)[C@@H]6OC(c7ccco7)OC[C@@]6(C)C5CC[C@]43C)C2C1` (stereo partly drawn): the growth is 22.9%. As for `Cn1cc(-c2cc3nc(-c4c[nH]c5ccc(Cl)cc45)cc(N)n3n2)c2ccccc21`, the figure is -80.7% (active). `COc1ccc(Cc2nn(CC(=O)N/N=C/c3ccc(F)cc3)c(=O)c3c(C)noc23)cc1`: the growth was 29.5%.
